Test results from PubChem BioAssay.

Experiments:
[1] = system: Human papillomavirus type 1a protein E7 (residues 44-93); assay: small molecules binding HPV E7 44-93 – biochemical, small-molecule microarray, residues 44-93, 635 nm fluorescence, primary screen (AID 1108); conditions: fluorescence 635 nm, higher = more signal;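 also: E7 fragment applied at 1 µg/mL in TBST for 1 h at 4 C; score combines spot fluorescence with its signal to noise ratio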
[2] = hepatitis C replication reporter changes, two-sided – Huh7 cells, luciferase reporter, HCV replication inhibitor project, primary screen (AID 1109); conditions: Huh7 HCV replicon luciferase reporter, 48 h; higher = more signal;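 also: huh7 hepatoma cells harbouring a luciferase neomycin HCV replicon reporter; luciferase luminescence as measure of HCV replicon replication; test concentration not given here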
[3] = target: Left-right determination factor 2 (Homo sapiens) (UniProt O00292); assay: small molecules binding LEFTY2 protein – biochemical, small-molecule microarray, 635 nm fluorescence scan, primary screen (AID 1110); conditions: higher = more signal
Sequence of Left-right determination factor 2 (Homo sapiens) (O00292 whole entry, looked up): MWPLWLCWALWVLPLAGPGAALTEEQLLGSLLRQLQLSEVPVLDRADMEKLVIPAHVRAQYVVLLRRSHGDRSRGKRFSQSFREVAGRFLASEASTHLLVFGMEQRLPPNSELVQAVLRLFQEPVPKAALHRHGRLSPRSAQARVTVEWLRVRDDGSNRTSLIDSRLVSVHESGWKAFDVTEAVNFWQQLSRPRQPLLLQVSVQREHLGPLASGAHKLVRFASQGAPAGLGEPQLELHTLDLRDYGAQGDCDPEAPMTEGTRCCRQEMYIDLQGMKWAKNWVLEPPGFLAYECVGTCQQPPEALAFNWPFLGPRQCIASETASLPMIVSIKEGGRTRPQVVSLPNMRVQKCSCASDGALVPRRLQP

[4] = target: Calmodulin-1 (Homo sapiens) (UniProt P0DP23); assay: small molecules binding calmodulin-1 with EGTA – biochemical, small-molecule microarray, Cy5-labelled CALM1, profiling panel (AID 1111); conditions: Cy5-CALM1 binding fluorescence, higher = more signal;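 also: labelled calmodulin applied in Tris saline Tween buffer holding calcium plus EGTA and DTT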
[5] = target: Calmodulin-1 (Homo sapiens) (UniProt P0DP23); assay: small molecules binding Ca-loaded calmodulin-1 – biochemical, small-molecule microarray, Cy5-labelled CALM1, plus calcium, artefact control for SMM control-protein annotation, profiling panel (AID 1112); conditions: Cy5-CALM1 binding fluorescence, higher = more signal;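 also: score merges spot fluorescence with signal to noise from triplicate slides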
[6] = probe aWnt5a binding to arrayed compounds – biochemical, biotinylated probe, 635/667 nm fluorescence, primary screen (AID 1113); conditions: small-molecule microarray, higher = more signal;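 also: score merges 667 nm fluorescence intensity with signal-to-noise per printed feature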
[7] = probe aShh binding to arrayed compounds – biochemical, biotinylated probe, 635/667 nm fluorescence, primary screen (AID 1114); conditions: small-molecule microarray, higher = more signal;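 also: probe is biotin-labelled aShh protein from a stem cell growth factor screen; measures binding of labelled protein to compounds printed on the slide; score merges feature fluorescence at 667 nm with signal-to-noise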
[8] = probe aNog binding to arrayed compounds – biochemical, biotinylated probe, 635/667 nm fluorescence, primary screen (AID 1115); conditions: small-molecule microarray, higher = more signal;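 also: probe is biotinylated aNog protein used at 0.15 µg/mL for 1 h at 4 C; z-score combines 667 nm fluorescence of each spot with its signal to noise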
[9] = target: Torsin-1A-interacting protein 1 (Homo sapiens) (UniProt Q5JTV8); assay: compound microarray binding of lysate hLAP1 – cell lysate, small-molecule microarray, COS7 lysate, 635/667 nm fluorescence, primary screen (AID 1116); conditions: 635 nm fluorescence, higher = more signal
Sequence of Torsin-1A-interacting protein 1 (Homo sapiens) (Q5JTV8 whole entry, looked up): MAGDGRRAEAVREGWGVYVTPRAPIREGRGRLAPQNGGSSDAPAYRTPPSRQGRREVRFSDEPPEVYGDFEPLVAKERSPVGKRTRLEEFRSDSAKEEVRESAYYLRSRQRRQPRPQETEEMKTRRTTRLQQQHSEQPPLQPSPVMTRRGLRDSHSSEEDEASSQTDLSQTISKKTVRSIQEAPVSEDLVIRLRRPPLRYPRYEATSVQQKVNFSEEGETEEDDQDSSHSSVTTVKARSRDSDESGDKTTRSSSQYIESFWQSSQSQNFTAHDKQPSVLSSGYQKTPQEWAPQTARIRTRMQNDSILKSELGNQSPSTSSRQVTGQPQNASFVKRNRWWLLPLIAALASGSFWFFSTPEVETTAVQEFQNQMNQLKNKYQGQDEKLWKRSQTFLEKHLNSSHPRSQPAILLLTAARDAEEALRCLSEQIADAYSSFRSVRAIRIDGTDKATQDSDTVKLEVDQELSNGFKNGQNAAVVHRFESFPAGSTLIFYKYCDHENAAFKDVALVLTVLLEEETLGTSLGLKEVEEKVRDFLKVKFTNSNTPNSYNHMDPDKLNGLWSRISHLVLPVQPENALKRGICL

[10] = target: Alpha-bungarotoxin (Bungarus multicinctus) (UniProt P60615); assay: compounds binding labelled alpha-BTX control protein – biochemical, small-molecule microarray, Alexa647 label, 635/667 nm fluorescence, artefact control for SMM control protein annotation, profiling panel (AID 1117); conditions: alpha-BTX-A647 binding fluorescence, higher = more signal
Sequence of Alpha-bungarotoxin (Bungarus multicinctus) (P60615 whole entry, looked up): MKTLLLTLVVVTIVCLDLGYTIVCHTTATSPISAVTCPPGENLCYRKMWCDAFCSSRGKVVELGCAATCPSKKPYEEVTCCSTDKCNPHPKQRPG

Row | SMILES | composite z-score [1] | z-score [2] | composite z-score [3] | composite z-score [4] | composite z-score [5] | composite z-score [6] | composite z-score [7] | composite z-score [8] | composite z-score [9] | composite z-score [10]
1 | O=C1C[C@@](C(=O)NCC(F)(F)F)(c2ccc([N+](=O)[O-])cc2)[C@@H](c2ccc(CO)cc2I)N1CC12CC3CC(CC(C3)C1)C2 | 1.31 | -3.3 | 0.0604 | 0.595 | 0.149 | -0.0843 | -0.314 | -0.229 | 0.349 | 1.23
2 | O=C1O[C@H](c2ccccc2)[C@H](c2ccccc2)N2[C@H]1[C@@H](C(=O)N1CCN(c3ncccn3)CC1)[C@]1(C(=O)Nc3ccc(C#CC4(O)CCCCCC4)cc31)[C@H]2c1ccc(O)cc1 | 1.07 | -0.317 | 0.15 | 1.14 | 0.792 | -0.0037 | 0.106 | -0.0496 | 0.679 | 2.18
3 | COCCOC(=O)N1C(=O)[C@@]2(c3cc(C#CC4=CCCCC4)ccc31)[C@H](C(=O)N1CCCCCCC1)[C@H]1C(=O)O[C@H](c3ccccc3)[C@H](c3ccccc3)N1[C@@H]2c1ccccc1OCCO | 1.37 | -0.794 | 0.327 | 1.78 | 0.759 | 0.16 | 0.926 | 1.2 | 1.94 | 1
4 | CN1C(=O)C2CC=C(C3=CCO[C@@H]3[C@H]3CCCN3S(=O)(=O)c3ccccc3[N+](=O)[O-])CC2C1=O (stereo not given in full) | -0.351 | -0.0844 | -0.377 | -0.194 | -0.0107 | -0.242 | -0.2 | -0.0116 | 0.0183 | 0.0302
5 | C=C(CCCC)C(=O)CC[C@H](OC(=O)c1ccccc1-c1ccccc1C(=O)O)c1cccc(OCCO)c1 | -0.109 | -1.92 | 0.0292 | -0.268 | -0.832 | -0.13 | -0.0866 | -0.318 | 0.206 | -0.0274
6 | C=CCOC(=O)[C@H]1[C@@H]2C(=O)O[C@@H](c3ccccc3)[C@@H](c3ccccc3)N2[C@@H](c2ccc(OCCOC(=O)[C@H]3C[C@H]4C(=O)NCC(=O)N4[C@H]3c3ccc(O)cc3)cc2)[C@]12C(=O)Nc1ccccc12 | 1.44 | -2.07 | 0.506 | 1.18 | -0.237 | -0.0758 | -0.16 | -0.217 | 1.05 | 1.77
7 | Cc1ccc(S[C@]2(C(=O)NCC(C)C)CC(=O)N(C(C)C)[C@@H]2c2ccc(CO)cc2I)cc1 | 0.297 | -0.98 | -1.62 | -1.21 | 0.0034 | -0.112 | -0.0035 | -0.131 | 0.626 | -0.659
8 | CCCCC(=C=CC[C@@H](O)c1ccc(OCCO)cc1)CCO | -0.919 | -0.96 | -0.488 | -0.45 | 0.0486 | -0.101 | -0.154 | -0.314 | 0.764 | 0.657
9 | COc1ccc([Si](C)(C)[C@@H]2[C@@H](CC(=O)N(CCO)Cc3ccccc3)O[C@]3(C(=O)N(Cc4cccc(I)c4)c4ccccc43)[C@H]2C)cc1 | 1.28 | -3.82 | 0.741 | 2.83 | 1.21 | -0.0425 | 0.564 | 0.0051 | 0.319 | 0.855
10 | C=C(CCCC)C(=O)CC[C@@H](OC(C)=O)c1ccc(OCCO)cc1 | 0.159 | -1.98 | 0.125 | -0.537 | -1.29 | -0.1 | -0.0035 | -0.113 | 3.18 | -0.127
11 | C=C1C(=O)C=C2CN(C(=O)c3ccccc3)[C@@](Cc3ccc(F)cc3)(C(=O)OC)[C@@H]12 | 1.39 | -3.68 | -0.406 | 2.19 | 1.08 | 0.177 | -0.0626 | 1.99 | 0.952 | 1.85
12 | CC(C)C[C@H]1NC(=O)CNC(=O)[C@@]23C(=O)N[C@@H](Cc4ccccc4)C2[C@H](C)[C@@]2(C)O[C@H]2C3/C=C/C/C=C\CNC1=O (stereo not given in full) | 0.0774 | 0.238 | 0.715 | -0.322 | -0.833 | -0.169 | -0.221 | -0.0315 | -0.0248 | -0.188
13 | COc1ccc([Si](C)(C)[C@H]2[C@H](CC(=O)N3CCC[C@H]3CO)O[C@@]3(C(=O)N(C)c4c(Br)cc(C)cc43)[C@@H]2C)cc1 | 1.45 | -2 | 0.946 | 0.783 | 0.339 | 1.19 | 1.28 | 0.241 | 0.128 | 1.26
14 | C=C[C@H](C)[C@@H](OC(=O)Nc1ccc(SC)cc1)c1ccc(OCCO)cc1 | 1.3 | -0.931 | -0.396 | 0.19 | 0.601 | -0.0792 | -0.0643 | 0.958 | 0.248 | 0.438
15 | C=C(C(=O)CC[C@@H](OC(=O)c1ccccc1-c1ccccc1C(=O)O)c1ccc(OCCO)cc1)C(C)C | 1.33 | -2.58 | 0.63 | 0.653 | -0.698 | 0.0162 | 0.108 | -0.095 | 1.3 | 0.478
16 | CCc1cccc(NC(=O)O[C@H]2[C@H](OC(=O)Nc3ccccc3-c3ccccc3)[C@H](OC(=O)Nc3ccccc3-c3ccccc3)[C@@H](OC)O[C@@H]2CO)c1 | 1.42 | -1.95 | 0.588 | 1.44 | -0.301 | 0.179 | 0.0796 | -0.318 | 1.81 | 1.29
17 | COCCOC(=O)N1C(=O)[C@@]2(c3cc(C#CCNC(N)=O)ccc31)[C@H](C(N)=O)[C@H]1C(=O)O[C@H](c3ccccc3)[C@H](c3ccccc3)N1[C@@H]2c1ccc(O)cc1 | -0.109 | 0.494 | -0.0417 | 0.062 | 0.662 | -0.0384 | 0.288 | -0.0245 | 0.0743 | -0.285
18 | CN(C)CCCC[C@@H]1NC(=O)[C@H]2C[C@@H](C(=O)NCCCCCCNC(=O)CS)[C@@H](c3cccc(OCCO)c3)N2C1=O | 0.521 | 0.0145 | -0.17 | -0.0373 | -0.323 | -0.113 | -0.0709 | -0.429 | 0.358 | 0.539
19 | COCCOC(=O)N1C(=O)[C@@]2(c3cc(C#CCNC(N)=O)ccc31)[C@H](c1ccc(O)cc1)N1[C@H](c3ccccc3)[C@H](c3ccccc3)OC(=O)[C@H]1[C@@H]2C(=O)N1CCc2cc(OC)c(OC)cc2C1 | 1.31 | -0.281 | 0.266 | 0.111 | 0.118 | 0.586 | -0.167 | -0.25 | 0.712 | 0.857
20 | CO[C@H]1O[C@H](CO)[C@@H](OC(=O)Nc2ccccc2)[C@@H]2OC(=O)[C@@H](Cc3ccccc3)C/C=C/C[C@H](Cc3ccccc3)C(=O)O[C@@H]12 | 0.779 | -0.897 | -0.152 | -0.0442 | -0.845 | -0.0721 | -0.154 | -0.125 | 0.235 | 0.224
21 | [N-]=[N+]=NCc1ccccc1[C@H]1OC(c2ccc(OCCCO)cc2)=N[C@@]1(Cc1ccccc1N=[N+]=[N-])C(=O)N1CCOCC1 | 1.39 | -2.2 | -0.267 | 1.86 | 0.642 | 0.0115 | 0.539 | 1.44 | 0.506 | 1.4
22 | CS(=O)(=O)CCOC(=O)C1=CC(CCCO)=CC(C2CC2)N(Cc2sc3ccccc3c2Cl)C=C1C(=O)OCCS(C)(=O)=O (stereo not given) | 0.632 | -2.01 | 0.191 | 1.18 | 0.811 | 0.0324 | 0.214 | 0.614 | -0.643 | 0.904
